The source of these data is PubChem BioAssay (NCI).

About 83,000 compounds went through this panel and 20% of them were active in at least one assay; those are over-represented in the sample as a whole.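 Interpretation: 100, growth as untreated; towards 0, rising growth inhibition; 0, no net growth; 0 to -100, cell death. Compounds scoring below 10 were considered active.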 Values without a mark were called inactive. The source made the active and inactive calls.

Test in all cases: NCI-60 one-dose screen, 48 h (100 = growth as untreated, 0 = no growth, -100 = all killed)
Common to all, as to settings: 10 µM unless noted

For experiment [1], the system named is OVCAR-8 ovarian.
Experiment [2] concerns OVCAR-5 ovarian.
Experiment [3] relates to OVCAR-4 ovarian.
For experiment [4], the system named is IGROV1 ovarian.
For experiment [5], the system named is OVCAR-3 ovarian.
Experiment [6] relates to HS 578T breast.
Experiment [7] concerns NCI/ADR-RES ovarian.
Experiment [8] deals with T-47D breast.
In experiment [9] the test system is SK-OV-3 ovarian.

For the compound `COc1ccc(/C=c2\sc3n(c2=O)NC2C(N=3)N(C)C(=O)N2C)cc1` (configuration not stated), the growth in experiment [1] is 101%; in experiment [2], 95.1%; in experiment [3], 100%; in experiment [4], 99.8%; in experiment [5], 102%; in experiment [6] it was 95.9%. The growth in [7] was 100%; in [8], 102%.

Consider `CN1C(=O)N(C)C2C1NN=c1s/c(=C\c3c[nH]c4ccccc34)c(=O)n12` (configuration not stated), for which the growth is 24.1% in experiment [1]; 42.7% in experiment [2]; 103% in experiment [3]; 18.7% in [4]; 8.1% (active) in [5]; 18.7% in [6]. Further, the growth was 15.6% in experiment [7] and 82.6% in [8].

For `COc1ccc(CSc2nnc(SCC(=O)Nc3ccc(Cl)cc3)s2)cc1`, the growth in experiment [1] was 84.4%; in experiment [3], 84.7%; in experiment [9] it was 103%; in [4], 63.6%; in experiment [5], 91.2%; in [6] it was 75.6%. Also, the growth is 47.6% in experiment [7] and 67.2% in experiment [8].

With `O=c1oc2ccc(Cl)cc2c(=O)n1-c1ccc(I)cc1F`, the growth was 23.1% in experiment [2]; 7.52% (active) in [9]; 14.9% in [4]; 6.61% (active) in experiment [5]; -0.395% (active) in [6]; 5.51% (active) in experiment [7]. Moreover, the growth in experiment [8] was -6.79% (active).

Turning to `O=C(N=Nc1c(O)[nH]c2ccccc12)c1oc2ccccc2c1CN1CCN(c2ccccc2)CC1`, the growth is 6.9% (active) in experiment [1]; 3.76% (active) in [2]; -79% (active) in experiment [3]; -5.86% (active) in [4]; -69.9% (active) in experiment [5]; 27.3% in experiment [6]. In addition, the growth in experiment [7] is -34.9% (active); in [8] it was -17.7% (active).

As for `O=c1c(-c2nc3ccccc3[nH]2)cc2ccccc2n1Cc1cn(Cc2ccc(F)cc2)nn1`, the growth in [1] is 28.5%; in [2] it was -20.5% (active); in experiment [3], 43.5%; in [4], 9.95% (active); in [5] it was 3.02% (active); in [7], 31.7%. Further, in experiment [8], the growth was 42.3%.

With `O=C(CN1C=NC2C(N3CCOCC3)=NC=NC21)c1cccc2ccccc12` (configuration not stated), the growth is 97% in [1]; 92% in [2]; 90.8% in experiment [4]; 101% in experiment [5]; 102% in experiment [6]; 104% in experiment [7]. In addition, the growth in experiment [8] was 90.7%.

`COc1ccc2oc(=O)cc(Cn3cc(Cn4cnc5c4c(=O)n(C)c(=O)n5C)nn3)c2c1`: the growth is 106% in [1]; 94% in [2]; 103% in experiment [3]; 104% in [4]; 110% in [5]; 97.8% in [6]. Besides, the growth in experiment [7] is 105%; in experiment [8], 94.1%.

For `CC[C@H](C)[C@@H](C(=O)OC)n1cc(CNC(=O)[C@@H](Cc2ccccc2)NC(=O)OCc2ccccc2)nn1`, the growth in experiment [1] is 91.3%; in experiment [3], 105%; in experiment [9], 109%; in experiment [6] it was 101%; in experiment [7], 94.4%; in [8] it was 107%.

As for `O=C(CSc1nc2ccccc2c(=O)n1-c1ccccc1)Nc1ccc(C(=O)/C=C/c2ccc(Cl)cc2)cc1`, the growth is 103% in experiment [1]; 98.4% in experiment [2]; 105% in experiment [3]; 97.3% in experiment [4]; 104% in experiment [5]; 106% in experiment [6]. In addition, the growth was 106% in experiment [7] and 107% in experiment [8].

Turning to `CC1CCCCN1CCCNC(=O)c1ccc2c(c1)sc1nc(-c3ccc(F)cc3)cn12` (configuration not stated), the growth in [1] was 105%; in experiment [2], 100%; in experiment [9] it was 99.7%; in experiment [4] it was 93.8%; in [5], 105%; in experiment [6], 98.5%. For the same compound, the growth was 87.6% in [7] and 93.4% in experiment [8].

Take `O=c1oc2ccc(Br)cc2c(=O)n1-c1ccc(Br)cc1F`: the growth in [1] was 12.3%; in experiment [2], 18.8%; in [3], 10.4%; in [5], 8.18% (active); in experiment [6], -5.29% (active); in experiment [7], 2.87% (active). Also, the growth in [8] is -1.51% (active).

For the compound `O=C(Nc1ccc(N2CCNCC2)cn1)c1[nH]ncc1Nc1ncnc2sccc12`, the growth in [1] was -33.5% (active); in experiment [2], 67%; in experiment [9], 70.4%; in experiment [4] it was 78.1%; in experiment [5] it was 33.2%; in [6], 69.9%. The growth in [7] was 91%; in experiment [8], -4.16% (active).

For the compound `Cc1ccccc1CNC(=O)C1CN(c2ccc(Cl)cc2)N(c2ccc(Cl)cc2)C1=O` (configuration not stated), the growth in experiment [2] is 91.8%; in experiment [3], 84.1%; in experiment [4], 89.7%; in [5], 81.1%; in experiment [6] it was 85.5%; in [7], 84.3%. Moreover, the growth in [8] was 71.6%.

For the compound `CCOC(=O)CSc1c(-c2ccccc2)c2cc(Cl)ccc2[nH]c1=O`, the growth in [1] was 115%; in experiment [3] it was 89.1%; in experiment [9] it was 107%; in experiment [4], 99.1%; in [5], 106%; in experiment [6], 84.2%. The growth in experiment [7] was 84.3%; in [8], 98.1%.

Regarding `CCN1C(=O)N(c2ccccc2)C2NN=c3s/c(=C4\C(=O)N(C(C)C)c5ccccc54)c(=O)n3C21` (configuration not stated), the growth in experiment [1] was 31.6%; in experiment [2], 45.3%; in [3], 45.8%; in [4], 28.5%; in experiment [5], 1.06% (active); in experiment [6] it was 24.6%. The growth was 15.7% in [7] and 53.8% in [8].

Regarding `CCN(CC)c1cc(C)c2cc(NC(=O)c3cccc(OC)c3)ccc2n1`, the growth in experiment [1] was 74.8%; in [2] it was 98.3%; in experiment [9], 104%; in experiment [4], 98.4%; in experiment [5] it was 74.8%; in experiment [6], 58.3%. The growth was 80.5% in experiment [7] and 70.8% in experiment [8].

As for `CCN(CC)CCCNc1ccnc2cc3ccccc3cc12`, the growth is 60.1% in [1]; 77.4% in [3]; 72.4% in [9]; 81.2% in experiment [4]; 74.5% in [5]; 68.4% in experiment [6]. Also, the values for the growth in experiment [7] and in [8] were 71.1% and 66%, respectively.
